This is a sample that favours compounds with a hit; in the whole collection about 6% have one here.
D1 antagonist: blocks dopamine activation of the human D1 receptor. 360,000 tested, 3.2% active. activity change, negative = inhibition, % at 10 µM. P21728. AID 504652. HEK293 TREx D1 cells, calcium flux, dopamine EC80; hits give low values; in the data active = activity change below about -30%; also: % is scaled to controls: 0 for no effect and ±100 for the full control effect
Target sequence (P21728 whole entry, looked up): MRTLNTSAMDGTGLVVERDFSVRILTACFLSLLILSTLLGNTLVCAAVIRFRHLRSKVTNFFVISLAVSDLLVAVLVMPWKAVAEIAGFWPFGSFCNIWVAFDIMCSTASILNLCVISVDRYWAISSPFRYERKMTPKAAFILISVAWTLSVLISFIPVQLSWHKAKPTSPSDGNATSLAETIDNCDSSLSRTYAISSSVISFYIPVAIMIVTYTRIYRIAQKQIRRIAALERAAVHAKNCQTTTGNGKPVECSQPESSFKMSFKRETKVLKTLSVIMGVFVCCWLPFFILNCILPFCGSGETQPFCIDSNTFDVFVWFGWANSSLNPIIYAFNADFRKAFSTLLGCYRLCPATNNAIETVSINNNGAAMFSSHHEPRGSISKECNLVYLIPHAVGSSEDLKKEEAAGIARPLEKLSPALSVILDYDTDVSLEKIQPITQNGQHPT
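Using tetracycline-induced force-coupled D1 Hek293 cells and a calcium dye, signals were followed for 180 s after compound, then for 180 s after EC80 dopamine, to detect inhibitors.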
DRD3 agonist: D3 dopamine receptor (human) agonism. D3R DiscoveRx beta-arrestin cells, luminescence, 90 min. max activation, %. P35462. 410,000 tested, 0.58% active; in the data active = max activation above about 30%; also: 0% is about no effect
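Agonist-mode cell screen: cells plated at 1500/well and incubated overnight at 37 °C, then exposed to library compounds for 90 min at 37 °C. Detection reagent was added for 30–60 min at room temperature, and luminescence was read.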
D1 potentiator: enhances dopamine response at the human D1 receptor | P21728 | HEK293 TREx D1 cells, calcium flux, dopamine EC20 potentiation | potentiation, % at 10 µM | 360,000 tested, 0.036% active; in the data active = potentiation above about 30%; also: 0% is about no effect
D1 ag: human D1 receptor agonism; P21728; HEK293 T-REx D1 cells, calcium flux, agonist mode; activation, % at 2 µM; 360,000 tested, 1% active; in the data active = activation above about 30%; also: 0% is about no effect
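Agonism was scored from calcium flux recorded over 180 s (1 read/s) after pintool compound addition, following a 10-cycle baseline. Cells were inducible force-coupled HEK293 TREx D1, plated overnight at 30 C and loaded with no-wash calcium dye.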
D3 antag: blocks the human D3 dopamine receptor; P35462; max response, negative = inhibition, %; D3R cells, DiscoveRx beta-arrestin luminescence, antagonist mode; hits give low values; 360,000 tested, 2.5% active; in the data active = max response below about -50%; also: % is scaled to controls: 0 for no effect and ±100 for the full control effect
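Cells expressing the human receptor were seeded at 1500 cells/well, incubated overnight at 37 degrees C in 5% CO2, then exposed to library compounds with dopamine controls for 90 minutes at 37 degrees C before luminescent detection.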
Numbers without * were called inactive; ? = inconclusive; / = no result given; ! = not active in a repeat.

SMILES	D1 antagonist	DRD3 agonist	D1 potentiator	D1 ag	D3 antag
C=CCn1c(=O)/c(=C/c2cc(OC)c(OC)c(OC)c2)s/c1=C(/C#N)c1nc2ccccc2n1C	-23	7	5	18	-51*
Cc1ccccc1-c1nc(CN2CCC(C(=O)NCCCN3CCCC3)CC2)c(C)o1	-16	-3	1	-3	-57*
CCc1cccc(C)c1NC(=O)CN1CCCN(Cc2ccccc2Cl)S1(=O)=O	13	-8	2	6	/
O=c1c2ccccc2ncn1CCCSc1ccccc1	/	0	/	/	-54*
COc1ccc(/C=C/C(=O)NCc2cccnc2)cc1	-40*	-1	-6	-1	1
Cc1ccc(NC(=O)CCCn2c(=O)c3cccn3c3ccccc32)c(Cl)c1	9	3	-2	-1	/
Cc1ccc(Cl)cc1N1CCN(CCCNc2ncnc3onc(-c4ccc(F)cc4)c23)CC1	6	-24	1	2	/
O=C(NC(=S)NCCO)c1sc2ccccc2c1Cl	/	-11	1	-2	?
COc1ccc(Nc2ncnc3c2cnn3-c2ccc(C)cc2)cc1Cl	-65*	-6	-4	-1	/
O=C(NNc1nc2ccc(Cl)cc2s1)c1cc(-c2cccs2)nc2ccccc12	-3	42*	-3	-3	109
CCOc1ccc(CNC(=O)Cn2nc(C)c3c(C)n(-c4ccc(C)cc4)nc3c2=O)cc1	-50*!	-2	-2	1	-13
COc1ccc2cc1Oc1ccc(cc1)CC1c3c(cc(OC)c4c3Oc3cc5c(cc3O4)CCNC5C2)CCN1C (centres undefined)	-41*	-9	-12	5	-23
CCC(CC)=NNc1ccc(S(N)(=O)=O)cc1[N+](=O)[O-]	4	0	-7	9	-13
COc1ccc(-c2nc(C)c(CCNS(=O)(=O)c3cc(C)c(C)cc3C)s2)cc1	-20	2	0	0	/
Cc1cccc(OC(=O)c2cc(-c3ccc4c(c3)OCCO4)on2)c1	-16	-1	2	6	/
COc1ccc(OC)c2c1C(=O)c1ccccc1C2=O	-1	-1	0	31*	14
CCOC(=O)/C(=C\c1ccc([N+](=O)[O-])o1)NC(=O)c1ccccc1	-36*	1	-3	27	14
CCOc1ccccc1-c1nc(C(N)=O)c2c(n1)n(-c1ccc3c(c1)OCO3)c(=O)n2C	-3	-4	-1	3	/
Cc1ccc(NC(=O)CCC(=O)N2Cc3ccccc3Oc3ncccc32)cc1	-15	-6	-5	4	/
COc1cccc(C(=O)N2c3nc(-c4ccco4)nn3C3(CCCCC3)[C@@H]3CCCC[C@@H]32)c1	-2	-12	-1	16	/
CCc1nnc(NC(=O)c2cc(=O)c3cc(C)ccc3o2)s1	-17	-3	-2	1	/
COc1cccc(C(=O)NCC(c2ccc(N(C)C)cc2)N2CCOCC2)c1OC (centres undefined)	-8	4	0	0	/
COc1ccc2c(c1)NC(c1ccc(OCC(C)C)cc1)=NC(c1ccncc1)=N2	-4	-9	0	2	/
O=S(=O)(Nc1nc2ccccc2nc1Nc1ccc(N2CCOCC2)cc1)c1cc(Cl)ccc1Cl	-50*	2	-8	15	28
Cc1ccc(-c2csc3ncnc(N4CCN(Cc5ccccc5)CC4)c23)cc1	6	-16	-5	2	39
SMILES	D1 antagonist	DRD3 agonist	D1 potentiator	D1 ag	D3 antag
O=C(Nc1cccc(F)c1)Nc1nnc([C@@H]2C[C@H](O)[C@@H](CO)O2)s1	/	4	/	/	22
Cn1c(SCC(=O)N2CCOCC2)ncc(C(=O)Nc2ccc(F)cc2)c1=O	/	0	-1	3	/
COc1ccc(Cl)cc1-c1cc(C(=O)NCC2CCCCC2)[nH]n1	/	-16	/	/	-58*
CCN(c1ccccc1)S(=O)(=O)c1ccc(F)cc1	3	1	-1	1	-53*
CCN1C(=O)C(O)(CC(=O)c2ccc3c(c2)OCCO3)c2ccccc21 (centres undefined)	4	3	/	5	35
Cc1cccc(CCNc2nc3ccc(C)cc3n3cnnc23)c1	-21	-1	-1	0	-12
COc1cc2cc(Oc3ccc4ccc(=O)oc4c3)c(=O)oc2cc1OC(=O)/C=C/c1ccccc1	-62*	-5	-7	2	6
CCOC(=O)c1c(S(=O)(=O)N2CCCC(C(=O)Nc3cccc(C)n3)C2)c(C)n(C)c1C (centres undefined)	13	-1	-2	2	1
Cc1ccccc1C(=O)n1nc(-c2ccco2)nc1NCc1ccc(Cl)cc1	3	12	1	1	/
CCCn1c(-c2cccc(Br)c2)nc2ccccc21	-35*	7	-3	1	/
Cc1ccc(CNC(=O)c2cc3c(s2)CS(=O)(=O)C3)cc1	-6	-4	0	4	-7
CN(C)CCN(C(=O)c1ccco1)c1nc2c(F)cc(F)cc2s1	-10	-25	-5	0	/
Cc1ccc(C(C)C)c(OCCCN2C(=O)NC(C)(C)C2=O)c1	5	0	-2	0	-4
CC(=O)c1ccc(NC(=O)COc2ccccc2C(=O)Nc2ccccc2)cc1	-61*	4	-11	7	2
COc1ccc(N(CC(=O)Nc2cccc(C(C)=O)c2)S(=O)(=O)c2ccccc2)c(OC)c1	-4	3	-4	0	/
Cc1[nH]n(C2=NCCS2)c(=O)c1N=Nc1cccc(C(F)(F)F)c1	5	0	-4	62*	7
O=C(NCC(c1cccs1)S(=O)(=O)c1cccs1)c1ccc(Cl)cc1 (centres undefined)	/	0	0	-3	/
O=C(CSc1ncnc2sccc12)Nc1ccccc1F	-5	-1	-2	2	3
CCOc1ccccc1CNC(=O)CCCn1ncn2c(cc3occc32)c1=O	-40*!	5	-2	1	-6
CCC(c1nnnn1C(C)(C)C)N1CCN(C/C=C/c2ccccc2)CC1 (centres undefined)	/	-8	/	/	-80*
COC(=O)c1cc(Br)ccc1NC(=O)Nc1ccc(C)cc1	/	-6	/	/	-80*
CCOc1cccc(CN(CC)CC2CCCN(CCc3cccc(OC)c3)C2)c1O (centres undefined)	-17	-12	-11	4	-19
COC(=O)Cn1c2ccccc2c2nc3ccccc3nc21	-37*	3	-2	4	19
